# High-throughput results: PubChem BioAssay, National Center for Advancing Translational Sciences (NCATS)
# This excerpt belongs to a sample that is enriched for hits.
# ERK EGF inh – blocks ERK signaling stimulated by EGF; actives 0.41% (n = 130,000); HEK293-V1b, EGF-stimulated phospho-ERK AlphaScreen; Potency, µM (doses to about 11.5 µM), actives largely listed as inhibitors; AID 1454; active = well fitted inhibition curve with a large enough effect; also: nearly all actives have a fitted effect of over 55% in size
#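 Homogeneous cell-based phospho-ERK assay: HEK293/V1b cells in 1% FBS, compound 30 min then EGF 5 min, AlphaScreen luminescence. Activity normalized between DMSO and 25 nM EGF controls; AC50 from Hill modelling.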
# Hits are given with their value; . = inactive.
SMILES,ERK EGF inh
COc1ccc(C(=O)Nc2c(Cl)cc(Cl)cc2C(=O)N2CCOCC2)cc1,.
C(=N\Nc1nc2ccccc2[nH]1)/c1ccccn1,.
Cc1ccc(SCCC(=O)OCC(=O)NCC2CCCCC2)cc1,.
C=CCn1c(CNC(=O)c2ccccc2F)nnc1SCc1nc2ccccc2c(=O)[nH]1,.
CN(C=[N+](C)C)c1cccc2c1C(=O)c1ccccc1C2=O,18µM
Nc1cc(Nc2ccc(Br)cc2)nc(N)n1,.
COc1ccccc1-c1nc2ccccc2nc1-c1ccccc1OC,.
C[C@@H](NCCc1ccc(O)cc1)[C@@H](O)c1ccc(O)cc1,.
Cc1nn(C)cc1S(=O)(=O)N1CCN(Cc2ccc(F)cc2Cl)CC1,.
CS(=O)(=O)c1ccc(Cn2c3c(c4cc(F)cc(F)c42)CCC[C@H]3CC(=O)O)cc1,.
Cc1ccc(/C=N/N2CCN(c3ccccc3)CC2)cc1,.
CC(C)Oc1ccc(-c2nc(NCC3CCCO3)c3ccccc3n2)cc1 (stereo not given),32µM
COc1ccc(CSc2nc3ccccc3c(=O)n2CCCN2CCOCC2)cc1F,.
COc1ccc(C(=O)/C=C/c2ccccc2)c(O)c1,.
O=C(COC(=O)CCSc1ccccc1)NCc1ccccc1,.
Cc1c(Cl)c([N+](=O)[O-])nn1CCCC(=O)N(Cc1ccccc1)Cc1ccccc1,.
O=C(NCCCOc1cccc(CN2CCCCC2)c1)c1ccc(Cl)c(Cl)c1,.
CC1=CC=CC2=NC(=O)CC(C)(C(=O)O)N12 (stereo not given),.
Cc1cccc(C(=O)Oc2ccccc2C(=O)N2CCOCC2)c1,.
C=C[C@@H]1CN2CC[C@@H]1C[C@@H]2[C@@H](O)c1ccnc2ccc(OC)cc12,.
N#Cc1ccc(NC(=O)Nc2ccc(Oc3ccc(NC(=O)Nc4ccc(C#N)cc4)cc3)cc2)cc1,31.6µM
CCOc1ccc2c(c1)-c1c(ssc1=S)C(C)(C)N2C(=O)CSC1=NCCS1,18µM
C[C@H](C[C@H](N)C(=O)O)C(=O)O,.
CCC(=O)OCC(=O)[C@@]1(OC(=O)CC)[C@H](C)C[C@@H]2[C@@H]3[C@H]([C@@H](O)C[C@@]21C)[C@]1(C)C=CC(=O)C=C1C[C@@H]3Cl,.
O=C(c1cnccn1)N1CCC2(CC1)CCN(c1ncccn1)CC2,.
SMILES,ERK EGF inh
O=C(Nc1ccccc1)N1CCC2(CC1)CCN(C(=O)c1ccco1)CC2,.
Cc1ccc2c(Cl)cc(Cl)c(OCC(=O)N3CCCC3)c2n1,.
Cc1cc(/C=C2\SC(=S)N(C)C2=O)c(C)n1-c1cccc(O)c1,28.2µM
CCc1c(C)nc2ncnn2c1Nc1ccc(C)c(C)c1,22.4µM
NNC(=O)c1cc(-c2cccs2)nc2ccccc12,.
Cc1nnc(SCc2nc3scc(-c4ccccc4)c3c(=O)[nH]2)s1,.
CCC1C(=O)NCCN1Cc1nc(-c2ccc(C)s2)oc1C (stereo not given),.
CCOC(=O)C1=C(N)Oc2cc(O)ccc2C1c1ccc([N+](=O)[O-])cc1 (stereo not given),17.8µM
CN(Cc1ccccc1)C(=O)COC(=O)CCNC(=O)c1ccccc1Cl,.
CCN1C(=O)/C(=C/C=C2/Sc3ccc4ccccc4c3N2CCO)SC1=S,.
CN(C(=O)COC(=O)CNC(=O)c1ccccc1Cl)c1ccccc1,.
CC1(C)C(=O)OC(/C=C\c2ccccc2)C(C)(C)C1=O (stereo not given),.
Nc1c(O)ccc2c1C(=O)c1ccccc1C2=O,28.2µM
CC1(C)CC(N(Cc2ccc(F)cc2)C(=O)c2ccc(F)cc2)CCO1 (stereo not given),.
O=[N+]([O-])c1ccc(O)c(Nc2ncnc3ccc(Br)cc23)c1,25µM
CCN(CC)c1ccc(N=Nc2nn(C)c(C)c2[N+](=O)[O-])cc1,16µM
O=C(CSc1cccc[n+]1[O-])c1cc(Cl)ccc1Cl,.
CCn1c(Cl)c(C=O)s/c1=N\S(=O)(=O)c1ccccc1,17.8µM
COc1ccc(N2CCC(CNC(=S)Nc3cc(C)ccc3C)C2)cc1 (stereo not given),14µM
O=C(CCc1ccccc1)c1nnc(-c2ccccc2)o1,.
COc1ccc(CNc2nc(-c3ccccc3OC)nc3ccccc23)c(OC)c1,.
O=c1c(-c2ccc(F)cc2)nc2cnc(Nc3ccccc3)nc2n1Cc1cccs1,.
Cc1cccc(N2NC(=O)/C(=C/c3ccc(-c4ccc(Cl)c(C(=O)O)c4)o3)C2=O)c1,.
Cc1nc(C)c(C(=O)N/N=C/c2cc(Br)ccc2O)s1,.
COc1cc2c(cc1NC(=O)c1ccc(C)c([N+](=O)[O-])c1)oc1ccccc12,.
SMILES,ERK EGF inh
COc1cc(OC)cc(C(=O)NNc2nc3cc4c(cc3s2)OCO4)c1,.
O=C(NC(=S)NCCO)c1sc2ccccc2c1Cl,.
CCN1/C(=C/c2cc[n+](C)cc2)C=Cc2cc(C)ccc21,15.8µM
N#Cc1ccc(-c2csc(NC(=O)c3ccc(N4C(=O)CCC4=O)cc3)n2)cc1,.
CCN(Cc1ccccc1)c1ccc(/C=N/NS(=O)(=O)c2ccc(C)c([N+](=O)[O-])c2)cc1,.
COc1ccc(CCN2C(=O)CC(NNC(=O)c3ccccc3Br)C2=O)cc1 (stereo not given),.
COc1ccc(N2CCN(c3ccc(C(N)=O)cc3[N+](=O)[O-])CC2)cc1,.
CCN(CC)c1ccc(NC2CC(=O)N(CCc3ccc(OC)cc3)C2=O)cc1 (stereo not given),35µM
O=[N+]([O-])c1cc(S(=O)(=O)N2CCCC2)ccc1NN=C1CCCCC1,.
C=CCN1C(=O)S/C(=C/c2ccsc2)C1=O,.
Cc1cccc(C(=O)NC2=NCCS2)c1,.
COC(=O)[C@@H]1C=C[C@H](C)[C@H](CCOc2ccccc2)O1,.
COc1cccc(CNC(=S)Nc2cc(C)cc(C)c2)c1,.
CN1/C(=C/C=C(C#N)C#N)C(C)(C)c2ccccc21,.
Cc1[nH]c2ccccc2c1CN1CCC(Cc2ccccc2)CC1,.
O=C(CN1C(=O)/C(=C/c2ccccc2)SC1=S)NNC(=O)c1ccccc1O,14µM
O=C(NNC(=S)NC1CCCCC1)c1sc2ccccc2c1Cl,.
Cc1ccc2cc(CCNC(=O)C(C)C)c(=O)[nH]c2c1C,.
CC[C@H](C)[C@@H](NC(=O)O[C@@H]1Cc2cc(OC)ccc2O[C@H]1c1cccc(OC)c1)C(=O)OC,.
CC1=NN(c2ccccc2)C(=O)/C1=C/C=C/c1ccccc1,16µM
Cc1cc(=O)cc2oc3cc(N)c(-c4c(C)cc(O)cc4O)c(C)c3nc1-2,.
N/C(Cc1ccccc1Sc1ccccc1)=N\O,.
O=C(COc1ccc(Cl)cc1Cl)N1CCN(c2ccccn2)CC1,.
CCC/C=C(\CCC)C(NC(=O)c1ccc(C(F)(F)F)cc1)c1ccc(C(F)(F)F)cc1 (stereo not given),.
COc1ccccc1CN1CC2(CCN(S(C)(=O)=O)CC2)C1,.
C/C=C(/C)C(=O)OC1C(OC(C)=O)[C@@]2(CO)C(O)C[C@@]3(C)C(=CCC4[C@@]5(C)CCC(OC6OC(C(=O)O)[C@@H](O[C@@H]7OC(CO)C(O)C(O)C7O)C(O)[C@H]6O[C@@H]6OC(CO)C(O)C(O)C6O)[C@](C)(CO)C5CC[C@@]43C)C2CC1(C)C (stereo not given in full),.
Cc1ccc(NC(=O)c2ccc(CNc3c(N4CCC(C)CC4)c(=O)c3=O)cc2)cc1,.
Cc1cc(F)ccc1S(=O)(=O)Nc1ccccc1C(=O)NCc1cccnc1,.
CCC/C=C(\CCC)C(NC(=O)c1ccccc1)c1ccccc1 (stereo not given),.
